Inconclusive results are not listed. Active and inactive are the calls of the source. Calls come from the whole dose curve; as a rule, active = well fitted inhibition curve with a large enough effect; inconclusive = small, poorly fitted or top-dose-only effect; inactive = flat fitted curve, though single readings scatter.
Experiments:
Assay in all cases: qHTS profiling for inhibitors of Plasmodium falciparum proliferation (AID 504749); note: nearly all actives have a fitted effect of over 60% in size
Details in all cases: P. falciparum in erythrocytes, SYBR Green DNA, 72 h; series mostly up to 28.7 µM
CP194 = tested on: CP194
How it was run: (§1)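 Three-day growth assay of blood-stage parasites in erythrocytes (0.3% parasitemia, 2.5% hematocrit) at 37 C, 5% CO2, quantified by SYBR Green DNA staining after overnight detergent lysis.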

CP201 = tested on: CP201
How it was run: as §1

CP203 = tested on: CP203
How it was run: as §1

CP211 = tested on: CP211
How it was run: as §1

CP215 = tested on: CP215
How it was run: as §1

CP217 = tested on: CP217
How it was run: as §1

CP237 = tested on: CP237
How it was run: as §1

CP238 = tested on: CP238
How it was run: as §1

CP247 = tested on: CP247
How it was run: as §1

CP250 = tested on: CP250
How it was run: as §1

CP252 = tested on: CP252
How it was run: as §1

CP256 = tested on: CP256
How it was run: as §1

CP260 = tested on: CP260
How it was run: as §1

CP262 = tested on: CP262
How it was run: as §1

CP265 = tested on: CP265
How it was run: as §1

CP266 = tested on: CP266
How it was run: as §1

CP268 = tested on: CP268
How it was run: as §1

CP269 = tested on: CP269
How it was run: as §1

CP286 = tested on: CP286
How it was run: as §1

CP291 = tested on: CP291
How it was run: as §1

Measured: Potency

Cc1ccccc1N=Nc1ccc(N=Nc2c(O)ccc3ccccc23)c(C)c1
inactive: all assays above

CN1CCCN=C1COC(=O)C(O)(c1ccccc1)C1CCCCC1 (centres undefined)
not listed: CP291
inactive: all other assays above

COc1ccc(NS(=O)(=O)c2ccc(N)cc2)nn1
inactive: all assays above

C=CCNC(N)=S
inactive: all assays above

Cc1ccc(S(=O)(=O)NC(=O)NC2CCCCC2)cc1
inactive: all assays above

CC(=O)Nc1ccc(C(=O)O)cc1
inactive: all assays above

Cc1c(C(=O)NCCO)[n+](=O)c2ccccc2n1[O-]
inactive: all assays above

CC(C)CCOC(=O)c1ccc(N(C)C)cc1
inactive: all assays above

CCCCCCCCCCCCCCCCCCO
inactive: all assays above

Cc1cc(C)nc(NS(=O)(=O)c2ccc(N)cc2)n1
inactive: all assays above

CN1CCN(C(=O)C2CCCCC2)CC1
inactive: all assays above

CN1C(C)(C)CCCC1(C)C
inactive: all assays above

O=c1[nH]c2cc(C(F)(F)F)c(N3CCOCC3)cc2n(CP(=O)(O)O)c1=O
inactive: all assays above

Cc1ccc(S(=O)(=O)NC(=O)NC2CCCCCCC2)cc1
inactive: all assays above

CC(=O)NCc1c(I)c(NC(C)=O)c(I)c(C(=O)O)c1I
inactive: all assays above

O=C(O)Cc1ccc(CCNS(=O)(=O)c2ccc(Cl)cc2)cc1
inactive: all assays above

O=C(O)c1ccccc1OP(=O)(O)O
inactive: all assays above

O=C(O)CCC(=O)O
inactive: all assays above

OCc1ccc(Cl)cc1Cl
inactive: all assays above

O=C(O)Cn1c(C(=O)Nc2nc(-c3ccccc3Cl)cs2)cc2ccccc21
inactive: all assays above

Cc1cc(=O)[nH]c(=S)[nH]1
inactive: all assays above

CNc1c2c(nn1C)CCCC2
inactive: all assays above

NC(=O)CC[C@@H](N)C(=O)O
inactive: all assays above

CC(C)CCCC(C)CCCC(C)CCCCC(C)CCCC(C)CCCC(C)C (centres undefined)
inactive: all assays above

O=C(/C=C/c1ccccc1)OCc1ccccc1
inactive: all assays above

O=C(NCCCN1CCOCC1)c1ccc(Cl)cc1
inactive: all assays above

O=C(O)c1ccc(OCCCOc2ccc(C(=O)O)cc2)cc1
inactive: all assays above

O=C(Cn1ccnc1[N+](=O)[O-])NCCO
inactive: all assays above

CC(O)CCCCn1c(=O)c2c(ncn2C)n(C)c1=O (centres undefined)
inactive: all assays above

Reference: PubChem BioAssay (NCATS)
